The text below walks through data of PubChem BioAssay (NCI).

Among the test systems are HCT-15 colon; HT29 colon; SNB-75 CNS; SNB-19 CNS; U251 CNS; PC-3 prostate; SK-MEL-5 melanoma; UACC-62 melanoma; LOX IMVI melanoma; SK-MEL-28 melanoma; SK-MEL-2 melanoma; EKVX NSCLC; SN12C renal; UO-31 renal; TK-10 renal; ACHN renal; CAKI-1 renal; A498 renal; CCRF-CEM leukemia; MOLT-4 leukemia.
What all share (assay): NCI-60 one-dose screen, 48 h (100 = growth as untreated, 0 = no growth, -100 = all killed)
Conditions in all cases: 10 µM unless noted

This is part of a sample that, as a whole, favours compounds with a hit. Of some 83,000 tested, about 20% had one in any assay.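 Results are percent growth after 48 hours of single-concentration exposure. 100 means growth as in untreated cells, lower positive values show inhibition; negative values down to -100 show cell death.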 A number with no mark means an inactive call. Activity calls are given as the source filed them. How the source made its calls: active means growth percent below 10; inactive means the rest.

As for `Clc1ccc2[nH]cc(-c3nn4cc(-c5cccnc5)nc4s3)c2c1`, the growth in the experiment on HCT-15 colon was 95.1%; in the experiment with HT29 colon, 98.7%; in the experiment on SNB-75 CNS, 90.5%; in the experiment on SNB-19 CNS, 100%; with U251 CNS it was 93.8%; in the experiment with PC-3 prostate it was 88.6%. Moreover, the growth in the experiment on SK-MEL-5 melanoma was 96.2%; in the experiment on UACC-62 melanoma, 90.1%; in the experiment on LOX IMVI melanoma, 123%; with SK-MEL-28 melanoma, 101%; in the experiment on SK-MEL-2 melanoma, 101%; in the experiment with EKVX NSCLC it was 84.1%. Further, the growth with SN12C renal was 96.6%; in the experiment on UO-31 renal, 71.6%; with TK-10 renal, 184%; with ACHN renal, 87.8%; in the experiment on CAKI-1 renal, 69.7%; in the experiment with A498 renal, 109%. Further, the growth with CCRF-CEM leukemia was 84.3%; in the experiment with MOLT-4 leukemia it was 94.5%.
For the compound `CN1CCN(Cc2ccc(/C=N/Nc3ccnc4cc(Cl)ccc34)cc2)CC1`, the growth with HCT-15 colon was 38.2%; in the experiment on HT29 colon, 42.5%; in the experiment on SNB-75 CNS, 99%; with SNB-19 CNS, 98.2%; in the experiment on U251 CNS it was 84.6%; with PC-3 prostate, 75.8%. Besides, the growth was 94.3% in the experiment with SK-MEL-5 melanoma; 104% in the experiment with UACC-62 melanoma; 15.3% in the experiment with LOX IMVI melanoma; 98% in the experiment on SK-MEL-28 melanoma; 113% in the experiment on SK-MEL-2 melanoma; 82.6% in the experiment on EKVX NSCLC. In addition, the growth in the experiment with SN12C renal is 87.9%; with UO-31 renal, 78.8%; in the experiment with TK-10 renal it was 162%; with ACHN renal, 90.5%; with CAKI-1 renal, 77.5%; in the experiment with A498 renal, 111%. Also, the growth in the experiment with CCRF-CEM leukemia was 56.9%; with MOLT-4 leukemia it was 63.1%.
Consider `Cc1ccccc1Nc1nc(SC(C)C)nc(-c2ccccc2)c1C#N`, for which the growth with HCT-15 colon was 58.2%; in the experiment on HT29 colon it was 53.2%; in the experiment with SNB-75 CNS it was 101%; in the experiment on SNB-19 CNS, 19.9%; in the experiment with U251 CNS, 33.8%; in the experiment on PC-3 prostate, 80.8%. Besides, the growth in the experiment with SK-MEL-5 melanoma was 85.2%; in the experiment on UACC-62 melanoma it was 92.3%; with LOX IMVI melanoma, 10.5%; with SK-MEL-28 melanoma it was 87.3%; in the experiment on SK-MEL-2 melanoma, 130%; in the experiment on EKVX NSCLC, 73.2%. The growth in the experiment with SN12C renal was 12.1%; in the experiment with UO-31 renal, -40.2% (active); in the experiment with TK-10 renal, 61.1%; in the experiment on ACHN renal, 13.4%; in the experiment on CAKI-1 renal, 38.4%; with A498 renal, 53.5%. For the same compound, the growth was 80.9% in the experiment with CCRF-CEM leukemia and 90.2% in the experiment with MOLT-4 leukemia.
As for `O=C1[C@@H]2Cc3c([nH]c4ccccc34)[C@@H](c3ccc(Cl)cc3)N2C(=O)CN1C1CCN(Cc2ccccc2)CC1`, the growth in the experiment on HCT-15 colon was 34.1%; in the experiment with HT29 colon, -28.4% (active); in the experiment on SNB-75 CNS it was 29%; in the experiment on SNB-19 CNS, 50.5%; in the experiment with U251 CNS, 34.7%; in the experiment on PC-3 prostate, 21.4%. For the same compound, the growth in the experiment with SK-MEL-5 melanoma was 54.2%; in the experiment on UACC-62 melanoma, 62.3%; in the experiment on LOX IMVI melanoma, -15% (active); with SK-MEL-28 melanoma it was 88.1%; in the experiment with SK-MEL-2 melanoma, 92.7%; with EKVX NSCLC it was 54.6%. In addition, the growth in the experiment with SN12C renal was 55%; with UO-31 renal it was 30.5%; with TK-10 renal, 78.9%; in the experiment on ACHN renal, 51.4%; in the experiment with CAKI-1 renal, 26.2%; in the experiment on A498 renal it was 76.1%. Moreover, the growth with CCRF-CEM leukemia is 20.1%; in the experiment on MOLT-4 leukemia, 13.5%.
For the compound `O=C(NCCNc1cc(-c2cn(-c3ccccc3)nc2-c2cccc(O)c2)ccn1)Nc1cc(C(F)(F)F)cc(C(F)(F)F)c1`, the growth in the experiment with HCT-15 colon is 100%; in the experiment on HT29 colon it was 95.7%; with SNB-75 CNS, 75.4%; in the experiment on SNB-19 CNS, 97%; in the experiment with U251 CNS it was 86.8%; with PC-3 prostate, 80.7%. For the same compound, the growth is 96.8% in the experiment on SK-MEL-5 melanoma; 94.1% with UACC-62 melanoma; 88% with LOX IMVI melanoma; 96.9% in the experiment on SK-MEL-28 melanoma; 93.7% in the experiment on SK-MEL-2 melanoma; 90.6% in the experiment on EKVX NSCLC. Further, the growth in the experiment with SN12C renal is 95.5%; in the experiment on UO-31 renal it was 77.1%; with TK-10 renal, 94.4%; in the experiment on ACHN renal it was 96.9%; in the experiment on CAKI-1 renal, 88.9%; in the experiment on A498 renal it was 76.6%. For the same compound, the values for the growth in the experiment on CCRF-CEM leukemia and in the experiment on MOLT-4 leukemia were 101% and 84.9%, respectively.
`COc1cc2c3c(cc4c5c(ccc4c3c1OC)OCO5)N(CCN(C)C)C2=O`: the growth was -6.74% (active) in the experiment with HCT-15 colon; -9.31% (active) with HT29 colon; -75.5% (active) with SNB-75 CNS; 1.56% (active) in the experiment with SNB-19 CNS; -2.59% (active) in the experiment with U251 CNS; 6.59% (active) with PC-3 prostate. Also, the growth with SK-MEL-5 melanoma is -90.1% (active); with UACC-62 melanoma it was -64% (active); in the experiment on LOX IMVI melanoma it was -82.6% (active); in the experiment with SK-MEL-28 melanoma, -86.6% (active); in the experiment on SK-MEL-2 melanoma, -44.5% (active); in the experiment on EKVX NSCLC, -22% (active). In addition, the growth in the experiment with SN12C renal is -5.44% (active); in the experiment with UO-31 renal, -53.9% (active); in the experiment with TK-10 renal it was -4.01% (active); in the experiment with ACHN renal, -51.4% (active); with CAKI-1 renal, -26.6% (active); in the experiment on A498 renal it was -77.6% (active). Further, the growth is 1.57% (active) with CCRF-CEM leukemia and 3.85% (active) in the experiment with MOLT-4 leukemia.
As for `COc1cc(C(=O)c2cc(C(C)=O)c3c(C)cccn23)cc(OC)c1OC`, the growth is 88.6% in the experiment with HCT-15 colon; 103% with HT29 colon; 64.6% in the experiment with SNB-75 CNS; 78.7% with SNB-19 CNS; 96.7% in the experiment on U251 CNS; 90.2% in the experiment on PC-3 prostate. The growth with SK-MEL-5 melanoma is 97.1%; in the experiment with UACC-62 melanoma it was 70.5%; in the experiment with LOX IMVI melanoma, 96.7%; in the experiment with SK-MEL-28 melanoma it was 103%; in the experiment with SK-MEL-2 melanoma, 98.9%; in the experiment with EKVX NSCLC, 99%. The growth in the experiment with SN12C renal is 80.9%; in the experiment with UO-31 renal, 75.6%; in the experiment on TK-10 renal it was 108%; in the experiment with ACHN renal it was 97.9%; in the experiment with CAKI-1 renal, 84.5%; with A498 renal, -10.4% (active). For the same compound, the growth in the experiment on CCRF-CEM leukemia is 96.1%; with MOLT-4 leukemia it was 92.5%.
Consider `COc1ccc(-c2nc(C#N)c(N3CCC(S(=O)(=O)N4CCOCC4)CC3)o2)cc1`, for which the growth was 105% with HCT-15 colon; 101% in the experiment with HT29 colon; 103% in the experiment with SNB-75 CNS; 96.9% with SNB-19 CNS; 104% with U251 CNS; 98.2% in the experiment with PC-3 prostate. Besides, the growth in the experiment with SK-MEL-5 melanoma is 97.1%; in the experiment with UACC-62 melanoma, 96.3%; in the experiment on LOX IMVI melanoma it was 100%; with SK-MEL-28 melanoma, 99%; with SK-MEL-2 melanoma, 102%; in the experiment with EKVX NSCLC, 105%. The growth with SN12C renal was 99.5%; in the experiment on UO-31 renal, 89.1%; with TK-10 renal, 131%; with ACHN renal it was 97.8%; with CAKI-1 renal, 92.9%; in the experiment on A498 renal, 100%. Also, the growth with CCRF-CEM leukemia is 101%; in the experiment on MOLT-4 leukemia, 98.3%.
